# An excerpt weighted towards active compounds, which were near 2.8% of everything screened.
# Peg3 prom inh: Peg3 promoter-driven luciferase inhibitors, primary screen, cell-based, HeLa, luciferase luminescence; HeLa PEG-Prom luciferase reporter, overnight; inhibition, % at 20 µM; 360,000 compounds, 1.7% hits;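 active = inhibition of at least 50% at 20 µM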
# MITF TRPM1 inh: inhibitors of MITF-dependent TRPM1 promoter reporter, primary screen, cell-based, SK-MEL-5, single point, luciferase. SK-MEL-5 TRPM1 promoter luciferase, 24 h. inhibition, % at 12.5 µM. 330,000 compounds, 0.83% hits. AID 488899, 2010;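 active = mean inhibition across replicates of 60% or more, whatever share of single replicates reaches that level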
# KKLEB tox: cytotoxicity in KKLEB CF airway cells, primary screen, cytotoxicity control for CF NF-kB inhibitor project, cell-based, uHTS, fluorescence assay plates; KKLEB CF airway cells viability, ATPlite luminescence, overnight; active compounds read low; cells stimulated with P. aeruginosa culture filtrate; activity change (cytotoxicity), % at 5 µM; 360,000 compounds, 0.36% hits; AID 602141, 2011;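 active = corrected activity change at or below -50% at 5 µM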
# HIF-2a inh: HIF-2a reporter inhibitors, primary screen, luminescence, 786-0 RCC cells; inhibition, % at 18.8 µM; 786-0 RCC cells HIF-2a reporter, luciferase luminescence, overnight; 360,000 compounds, 0.72% hits;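 active = inhibition of the luminescence signal of 40% or more relative to plate controls, in a single-dose primary screen at 18.75 µM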
# Shn3 3UTR inh: reduction of Shn3 3'UTR firefly luciferase signal, primary screen, Schnurri-3 inhibitor project, cell-based, Clone20 osteoblasts, set 2; Clone20 osteoblast Shn3 3'UTR firefly luciferase, 24 h; inhibition, % at 12.5 µM; 360,000 compounds, 0.52% hits; AID 588674, 2011;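 active = mean inhibition of at least 75% with every replicate also reaching 75%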;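 note: 0% = median of neutral control wells and 100% = pilot-screen positive control compound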
# CF NFkB block: inhibitors of PAF-induced NF-kB signaling, primary screen, cell-based, GFP fluorescence, uHTS | KKLEB NF-kB-GFP reporter, GFP fluorescence overnight | inhibition, % at 5 µM | 360,000 compounds, 0.86% hits;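 active = at least 50% inhibition at 5 µM, scaled per plate between neutral and stimulator controls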;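 note: PAF is a Pseudomonas aeruginosa culture filtrate used as stimulus; plate controls were PAF-stimulated DMSO wells for no effect and unstimulated DMSO wells for full effect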
# CF NFkB inh conf: inhibitors of PAF-induced NF-kB signaling, retest, confirmation, cell-based, GFP fluorescence, single concentration; shares compounds with CF NFkB block; KKLEB CF airway cells, overnight; inhibition, % at 5 µM; 1,300 compounds, 64% hits; in the data active = inhibition above about 40%;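 note: stimulus PAF is a Pseudomonas aeruginosa filtrate and not platelet activating factor; plate controls were DMSO wells with stimulus for no effect and unstimulated DMSO wells for full effect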
# * hit, by the source's call; . = no result given.
SMILES,Peg3 prom inh,MITF TRPM1 inh,KKLEB tox,HIF-2a inh,Shn3 3UTR inh,CF NFkB block,CF NFkB inh conf
COc1ccc(NC(=O)Nc2nnc(-c3ccccc3SCc3ccccc3)s2)cc1,-2,-9,-35,17,7,50*,21
Cc1ccc(NC(=O)c2nc[nH]c2C(=O)NCCCNC(=O)c2[nH]cnc2C(=O)Nc2ccc(C)cc2)cc1,84*,-26,-13,2,16,52*,79*
COc1nc(=O)n(C2C=CC(=O)O2)cc1F (stereo not drawn),27,.,-18,-4,6,87*,23
Cc1cc(C)c(S(=O)(=O)NCCCn2ccnc2)cc1C,13,4,-2,21,-99,13,.
Cc1nc2ccc([N+](=O)[O-])cc2nc1C,9,15,4,10,18,-13,.
Cc1ccc(OCC(=O)NCCNC(=O)c2ccccn2)cc1,-1,14,-11,18,1,-3,.
C=C1C(=O)[C@]23C[C@H]1CCC2[C@@]1(C)C(C[C@@H]3O)[C@](C)(C(=O)O)C[C@H](O)[C@@H]1O (stereo partly drawn),-1,.,16,8,-10,-12,.
O=C(NCc1ccccc1F)c1ccc2c(c1)OCO2,-36,-24,12,-23,-2,-3,.
Cn1c(Oc2ccc(Cl)cc2)c(C=O)c2ccccc21,37,24,-16,31,1,51*,70*
Oc1ccc(C[C@H]2CNC(=S)N2CC2CCCN2C[C@H](Cc2ccc(O)cc2)N2C[C@H](Cc3ccccc3)N(CC3CCCCC3)C2=S)cc1 (stereo partly drawn),92*,35,-7,-28,79,52*,45*
C=C(C)COc1ccc(-c2[nH]ncc2-c2ccc(OC)cc2)c(O)c1,22,1,2,5,10,53*,72*
COc1cccc(Nc2ncnc3ccc(Br)cc23)c1,16,.,-14,11,17,62*,87*
COc1ccc(C(=O)C2CCCN(C(=O)c3csc(SC)n3)C2)cc1F (stereo not drawn),-27,.,5,-48,-25,6,.
CC(C)C[C@@H](CN1CCC[C@@H]1CN1C(=S)NC[C@@H]1Cc1ccc(O)cc1)N1C[C@H](Cc2ccc(O)cc2)N(CC2CCCCC2)C1=S,98*,.,-39,-31,7,67*,46*
CNc1ccccc1C(=O)OC(C)C(=O)Nc1ccc(Cl)cn1 (stereo not drawn),100*,6,-8,-186,-7,69*,34
COc1cc(N=C2C(=O)N3c4c(cccc42)C(C)=CC3(C)C)cc(OC)c1,15,-1,-3,8,12,4,.
C/C(=C\[C@@H](NP(=O)(c1ccccc1)c1ccccc1)c1ccccc1)CO[Si](c1ccccc1)(c1ccccc1)C(C)(C)C,17,17,-33,3,8,54*,31
O=Nc1c(O)n(Cc2c(Cl)cccc2Cl)c2ccccc12,39,4,-24,25,26,56*,67*
COc1ccc(-n2nc(C(=O)NCC(=O)NCCCN3CCOCC3)c3ccccc3c2=O)cc1,15,-2,12,15,2,61*,15
NC(=O)c1sc2nc3c(c(-c4ccco4)c2c1N)CCCC3,11,-12,-11,22,-8,65*,80*
COc1ccccc1-c1cc(NC=O)c2ncc(-c3cccc(C(C)=O)c3)n2c1,42,.,-19,-29,11,59*,44*
COc1ccc(-c2cnc(N)nc2-c2ccc(OC)cc2O)cc1,13,-15,-13,31,17,56*,51*
O=c1c2cc(F)ccc2sn1-c1ccccc1Cl,24,.,-10,-1,29,51*,31
CC1CCN(S(=O)(=O)c2ccc3c(c2)NC(=O)CS3)CC1,2,10,17,12,6,-8,.
NC1(C(=O)O)CSSC1,82*,65*,3,-122,11,62*,57*
SMILES,Peg3 prom inh,MITF TRPM1 inh,KKLEB tox,HIF-2a inh,Shn3 3UTR inh,CF NFkB block,CF NFkB inh conf
CCOc1ccc(CSC(=N)N)cc1,6,11,-4,7,9,10,.
CCOC(=O)/C=c1/s/c(=C/c2ccccc2OC)c(=O)n1CC(=O)N1CCOCC1,24,0,-10,-6,-16,-13,.
CC(C)(/C=N/NC(=O)CSCc1ccccc1Cl)CCC#N,3,8,6,3,-19,-4,.
COc1ccc(N2CC(C(=O)Nc3cc(C)ccn3)CC2=O)cc1 (stereo not drawn),4,-11,-21,10,-3,23,.
COc1cc(OC)cc(-c2c(Sc3ccccc3)c3cc(-c4ccc(SC)cc4)ccc3n2C)c1,.,.,.,-1,.,.,.
CC(C)(C)NC(=O)c1ccc(NC(=O)CSc2ccccc2)cc1,-9,-2,-7,-42,4,6,.
CCCCn1c(N)c(N(CC(C)C)C(=O)c2ccc(S(=O)(=O)N3CCC(C)CC3)cc2)c(=O)[nH]c1=O,-2,-1,12,3,-5,-9,.
COc1cc(C(=O)Nc2nnc(-c3sccc3C)s2)cc(OC)c1OC,-1,-5,-45,-14,1,54*,59*
CC1CCN(S(=O)(=O)c2cc(C(=O)N3CCN(c4ccccc4)CC3)ccc2Br)CC1,20,.,-6,-8,70,4,.
COc1ccccc1NC(=O)c1cc2c(CO)cnc(C)c2oc1=Nc1ccc(OC)c(OC)c1,56*,14,-49,1,19,86*,85*
CSCCC(NS(=O)(=O)c1ccc2c(c1)OCCO2)C(=O)N(C)Cc1ccc(C)cc1 (stereo not drawn),18,9,-13,14,14,6,.
CCc1cc2c(Sc3nc4ccccc4s3)ncnc2s1,15,16,-46,-5,54,67*,89*
C[C@@H]1C[C@H]2[C@@H]3CCC4=CC(=O)C=C[C@]4(C)[C@@]3(Cl)[C@@H](O)C[C@]2(C)[C@@]1(OC(=O)c1ccco1)C(=O)CCl,68*,2,22,25,57,89*,29
COC(=O)C[C@H]1CC[C@H](NC(=O)c2cccc(F)c2)[C@@H](CO)O1,.,.,.,-14,.,.,.
